Common to all, as to test: NCI-60 one-dose screen, 48 h (100 = growth as untreated, 0 = no growth, -100 = all killed)
The test system of one assay is BT-549 breast. The settings on record: 10 µM.
The next assay has as its system MDA-MB-435 melanoma. Conditions: 10 µM.
The next assay deals with SW-620 colon. Conditions: 10 µM.
The subject of another assay is MCF7 breast. Conditions: 10 µM unless noted.
For another assay, the system named is HCT-116 colon. The settings on record: 10 µM.
The subject of a further assay is HCC-2998 colon. The settings on record: 10 µM.
Another assay concerns KM12 colon. The settings on record: 10 µM.

Molecules are shown by their SMILES. Compounds without any hit were thinned out: in the full panel of roughly 83,000, 20% have a hit.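 Negative percent growth values reflect cell death: -40 means 40% of the cells present at the start died, and -100 means all died.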 Values without a mark were called inactive. The source made the active and inactive calls. The calls were made as follows: active = growth percent below 10; inactive = the rest.

Turning to `COc1ccc2c(c1)CCc1c-2n[nH]c1-c1[nH]nc2c1CCc1cc(OC)ccc1-2`, the growth was 54.6% in the assay on BT-549 breast; -5.37% (active) in the assay with MDA-MB-435 melanoma; 45% in the assay with SW-620 colon; 12.6% in the assay on MCF7 breast; 32.4% in the assay on HCT-116 colon; 80.9% with HCC-2998 colon. Besides, the growth in the assay on KM12 colon is 47.6%.
Consider `Oc1ccccc1-c1nnco1`, for which the growth in the assay on BT-549 breast is 77.5%; in the assay on MDA-MB-435 melanoma, 91.5%; in the assay on SW-620 colon, 98.3%; with MCF7 breast, 102%; with HCT-116 colon, 106%; in the assay on HCC-2998 colon it was 104%. Besides, the growth with KM12 colon is 100%.
For `O=C(Cc1nc2ccc([N+](=O)[O-])cc2nc1CC(=O)c1cccnc1)c1cccnc1`, the growth in the assay on BT-549 breast was 8.87% (active); with MDA-MB-435 melanoma it was 89.8%; in the assay with SW-620 colon it was 81.3%; in the assay with MCF7 breast, 47.4%; with HCT-116 colon it was 50.5%; with HCC-2998 colon, 96.2%. Further, the growth with KM12 colon is 63.1%.
On to `CC(C)=C(NC(=O)c1ccccc1)C(=O)O`, for which the growth is 110% in the assay with BT-549 breast; 110% in the assay on MDA-MB-435 melanoma; 102% in the assay with SW-620 colon; 112% with MCF7 breast; 117% with HCT-116 colon; 101% in the assay on HCC-2998 colon. Moreover, the growth in the assay with KM12 colon is 99.6%.
Consider `CC(C)OC(=O)c1cc(NC(=S)OC(C)C)ccc1Cl`, for which the growth in the assay on BT-549 breast is 180%; with MDA-MB-435 melanoma it was 97%; in the assay on SW-620 colon, 91.4%; in the assay on MCF7 breast, 95.1%; in the assay on HCT-116 colon it was 72.2%; in the assay on HCC-2998 colon, 160%. In the assay with KM12 colon, the growth was 59.5%.
As for `OCCN(CCO)C(=S)S`, the growth is 110% in the assay with BT-549 breast; 108% in the assay on MDA-MB-435 melanoma; 106% in the assay with SW-620 colon; 98.2% in the assay with MCF7 breast; 109% in the assay on HCT-116 colon; 113% in the assay on HCC-2998 colon. The growth with KM12 colon is 107%.
In the case of `COC(=O)C(C)Oc1ccc(OC#N)cc1` (stereo not given), the growth in the assay on BT-549 breast is 120%; with MDA-MB-435 melanoma, 102%; in the assay with SW-620 colon it was 95.6%; in the assay on MCF7 breast it was 98%; in the assay with HCT-116 colon, 108%; in the assay with HCC-2998 colon, 105%. For the same molecule, the growth with KM12 colon was 99.8%.
As to `c1csc(-c2cc(-c3cc(-c4cccs4)[nH]n3)n[nH]2)c1`, the growth in the assay on BT-549 breast was 90.7%; in the assay with MDA-MB-435 melanoma, 114%; in the assay on SW-620 colon, 104%; in the assay with MCF7 breast it was 75.5%; in the assay on HCT-116 colon it was 91.4%; in the assay with HCC-2998 colon it was 111%. Besides, in the assay with KM12 colon, the growth is 105%.
On to `C#Cc1cccc(NC(=O)c2ccc(Cl)cc2Cl)c1`, for which the growth with BT-549 breast is 111%; with MDA-MB-435 melanoma it was 103%; in the assay with SW-620 colon, 91.9%; in the assay on MCF7 breast it was 90.3%; with HCT-116 colon, 93.2%; with HCC-2998 colon it was 113%. Besides, in the assay on KM12 colon, the growth is 115%.
Take `COc1ccccc1NC(=O)C1=C(C)NC(C)=C(C(=O)Nc2ccccc2OC)C1c1cccc([N+](=O)[O-])c1`: the growth in the assay with BT-549 breast was 73.6%; in the assay with MDA-MB-435 melanoma, 75.4%; in the assay on SW-620 colon, 88%; in the assay with MCF7 breast, 47.8%; with HCT-116 colon it was 44.9%; in the assay on HCC-2998 colon, 76.9%. For the same molecule, the growth in the assay with KM12 colon was 67.3%.
Take `CN(C)CCN(C)CC(C)(C)C(=O)/C=C/c1ccc(Cl)cc1`: the growth in the assay on BT-549 breast is -34.5% (active); in the assay with MDA-MB-435 melanoma it was 0.434% (active); with SW-620 colon, -24.2% (active); in the assay on MCF7 breast, -8.84% (active); with HCT-116 colon, -92.1% (active); with HCC-2998 colon, -92.9% (active). Further, the growth in the assay on KM12 colon was -23.7% (active).
Turning to `COc1ccc(Oc2c(I)cc(CC(NC(C)=O)C(=O)O)cc2I)cc1` (stereo not given), the growth in the assay on BT-549 breast was 65.1%; in the assay on MDA-MB-435 melanoma, 85.1%; in the assay with SW-620 colon, 104%; in the assay with MCF7 breast, 89.2%; in the assay on HCT-116 colon, 79.6%; in the assay on HCC-2998 colon, 88%. Moreover, the growth in the assay with KM12 colon is 113%.
For `CCCCCCCCCCCCCC(=O)Oc1ccc[nH]c1=O`, the growth with BT-549 breast is 94.4%; in the assay with MDA-MB-435 melanoma it was 113%; in the assay on SW-620 colon, 101%; with MCF7 breast, 95.8%; with HCT-116 colon it was 94.6%; in the assay on HCC-2998 colon it was 109%. In addition, in the assay with KM12 colon, the growth is 92.7%.
Take `CCOC(=O)c1cc(/C=C/c2ccc(Cl)cc2Cl)on1`: the growth in the assay on BT-549 breast is 26.3%; in the assay on MDA-MB-435 melanoma, 66.8%; in the assay with SW-620 colon, -13.6% (active); in the assay with MCF7 breast, 0.711% (active); in the assay with HCT-116 colon, -86.6% (active); with HCC-2998 colon, 82%. Besides, the growth in the assay on KM12 colon is -29.7% (active).
With `COc1nc(N)nc2c1ncn2C1OC(CO)CC1O` (stereo not given), the growth is 94.3% in the assay on BT-549 breast; 105% in the assay with MDA-MB-435 melanoma; 108% in the assay on SW-620 colon; 100% with MCF7 breast; 98.8% with HCT-116 colon; 105% with HCC-2998 colon. Further, the growth in the assay with KM12 colon was 103%.
Consider `O=C(Cc1nc2ccc([N+](=O)[O-])cc2nc1CC(=O)c1ccccc1)c1ccccc1`, for which the growth is 37.3% with BT-549 breast; 63.3% in the assay on MDA-MB-435 melanoma; 62.6% in the assay with SW-620 colon; 30.1% with MCF7 breast; 34.8% in the assay with HCT-116 colon; 89% with HCC-2998 colon. Further, the growth in the assay on KM12 colon is 39.4%.
For `CNC(=S)NC(C)(C)C`, the growth in the assay with BT-549 breast was 89.5%; in the assay on MDA-MB-435 melanoma, 106%; with SW-620 colon, 103%; in the assay on MCF7 breast it was 97.4%; in the assay on HCT-116 colon, 102%; in the assay on HCC-2998 colon, 115%. Moreover, the growth in the assay with KM12 colon was 106%.
For the molecule `CCS(=O)(=O)CCCl`, the growth with BT-549 breast was 95.9%; in the assay with MDA-MB-435 melanoma it was 104%; in the assay with SW-620 colon it was 102%; with MCF7 breast, 76.8%; in the assay with HCT-116 colon, 98.7%; with HCC-2998 colon it was 125%. The growth in the assay with KM12 colon was 99.1%.
With `Cc1ccc(/C=C2\SC(=S)N(c3ccc(F)cc3)C2=O)o1`, the growth was 112% in the assay on BT-549 breast; 77.4% in the assay on MDA-MB-435 melanoma; 93.3% in the assay with SW-620 colon; 71.1% in the assay on MCF7 breast; 64.5% with HCT-116 colon; 118% with HCC-2998 colon. Besides, the growth with KM12 colon is 78.2%.
As to `CC(=O)CC(=O)N(C)C`, the growth is 99.5% with BT-549 breast; 98.2% with MDA-MB-435 melanoma; 101% in the assay with SW-620 colon; 94.8% in the assay with MCF7 breast; 95.6% in the assay on HCT-116 colon; 108% with HCC-2998 colon. In addition, the growth with KM12 colon was 102%.

The values above are taken from PubChem BioAssay (NCI).
